Assay results from PubChem BioAssay (NCI).
The panel holds about 79,000 compounds, 15% with a hit somewhere; the sample as a whole holds those more often. Active and inactive are the calls of the source. Rule as the data show it: active = growth inhibition above about 70%; inactive = the rest.

What was measured:
[1] = NCI Yeast Anticancer Drug Screen. Data for the rad50 strain (AID 155);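 also: 0% = growth of vehicle-only cultures of the same strain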; conditions: S. cerevisiae rad50 strain growth inhibition, hits give high values
In short: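 A DNA repair-deficient yeast mutant serves as the test organism; compound-induced growth inhibition is calculated against vehicle-treated cells.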

[2] = NCI Yeast Anticancer Drug Screen. Data for the mec2-1 strain (AID 157); conditions: S. cerevisiae mec2-1 strain, hits give high values
In short: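 Growth inhibition is read against vehicle-treated controls after compound exposure of the mec2-1 yeast strain, which is defective in DNA damage repair or cell cycle control.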

[3] = NCI Yeast Anticancer Drug Screen. Data for the sgs1 mgt1 strain (AID 161);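 also: 0% = growth of cultures given vehicle only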; conditions: S. cerevisiae sgs1 mgt1 strain, hits give high values
In short: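 Compounds are added to genetically altered yeast, and growth is compared with cultures given vehicle alone to give percent inhibition.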

[4] = NCI Yeast Anticancer Drug Screen. Data for the cln2 rad14 strain (AID 165);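 also: 0% = growth equal to vehicle treated cultures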; conditions: S. cerevisiae cln2 rad14 strain, hits give high values
In short: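 Growth inhibition, relative to vehicle-treated controls, is the read-out. The test organism is a yeast strain with defined genetic alterations, cln2 rad14.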

[5] = NCI Yeast Anticancer Drug Screen. Data for the bub3 strain (AID 167); conditions: S. cerevisiae bub3 mutant strain, hits give high values
In short: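 Inhibition values come from growth of compound-treated mutant yeast normalised to vehicle-treated controls.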

[6] = NCI Yeast Anticancer Drug Screen. Data for the mlh1 rad18 strain (AID 175); conditions: S. cerevisiae mlh1 rad18 strain growth inhibition, hits give high values
In short: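 Cells of a genetically altered yeast strain, deficient in DNA damage repair, were treated with compound. Their growth was then compared with that of vehicle-treated cultures to give inhibition.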

[7] = at 5.0 µM (retest, dose inferred, filed as 0.5)
[8] = at 50.0 µM (retest, dose inferred, filed as 5.0)

Measured: growth inhibition

O=C1NN(C2=NNC3(C(=O)N2)c2ccccc2-c2ccccc23)C(c2ccccc2)=N/C1=C/c1ccc(O)cc1
active: [5]; at 50.0 µM 81.5% | [6]; at 50.0 µM 83.2%
inactive: [1]; [7] 1% | [1]; [8] -14% | [1]; at 50.0 µM 21.4% | [2]; [7] -14% | [2]; [8] 9% | [2]; at 50.0 µM 50% | [3]; [7] -9% | [3]; [8] 23% | [3]; at 50.0 µM 65% | [4]; [7] -6% | [4]; [8] 21% | [4]; at 50.0 µM 7% | [5]; [7] -14% | [5]; [8] 9% | [6]; [7] -43% | [6]; [8] 28%

CCCNC(=O)OCc1ccc(NCCN(CC)CC)c2c(=O)c3ccccc3sc12
inactive: [1]; [7] 10% | [1]; [8] 17% | [1]; at 50.0 µM 69% | [2]; [7] -7% | [2]; [8] -6% | [2]; at 50.0 µM -24% | [3]; [7] -4% | [3]; [8] 16% | [3]; at 50.0 µM -8.85% | [4]; [7] 13% | [4]; [8] 17% | [4]; at 50.0 µM 9.95% | [5]; [7] 14% | [5]; [8] 10% | [5]; at 50.0 µM -31.1% | [6]; [7] 3% | [6]; [8] 2% | [6]; at 50.0 µM 1.05%

NC(=S)N/N=C\c1nccc2c(C(F)(F)C(F)(F)C(F)(F)F)cccc12
active: [2]; at 50.0 µM 74.5% | [3]; at 50.0 µM 74% | [5]; [8] 81% | [5]; at 50.0 µM 75.6% | [6]; at 50.0 µM 73.3%
inactive: [1]; [7] 26% | [1]; [8] 61% | [1]; at 50.0 µM 57.9% | [2]; [7] 39% | [2]; [8] 69% | [3]; [7] 39% | [3]; [8] 69% | [4]; [7] 10% | [4]; [8] 62% | [4]; at 50.0 µM 69.6% | [5]; [7] 11% | [6]; [7] 24% | [6]; [8] 69%

C[C@]12CCC(=O)C=C1CC[C@@H]1[C@@H]2[C@@H](O)C[C@@]2(C)[C@H]1CC[C@]2(O)C(=O)COC(=O)C1CCCC1
active: [1]; at 50.0 µM 76.8% | [3]; at 50.0 µM 87.7% | [5]; at 50.0 µM 82.8% | [6]; at 50.0 µM 72.2%
inactive: [1]; [7] -7% | [1]; [8] -10% | [2]; [7] 1% | [2]; [8] -1% | [2]; at 50.0 µM 19.8% | [3]; [7] -2% | [3]; [8] -9% | [4]; [7] -18% | [4]; [8] -93% | [4]; at 50.0 µM 35.9% | [5]; [7] 8% | [5]; [8] 11% | [6]; [7] -7% | [6]; [8] -16%

C=CCNC(=O)NC1=CSC2=NC(=O)C3(NN12)c1ccccc1-c1ccccc13
active: [1]; at 50.0 µM 76.7% | [3]; at 50.0 µM 82.5% | [4]; [8] 83% | [4]; at 50.0 µM 73.4% | [5]; at 50.0 µM 76.4% | [6]; at 50.0 µM 82.1%
inactive: [1]; [7] -1% | [1]; [8] 50% | [2]; [7] -13% | [2]; [8] 48% | [2]; at 50.0 µM 68.2% | [3]; [7] -2% | [3]; [8] 63% | [4]; [7] 0% | [5]; [7] -6% | [5]; [8] 66% | [6]; [7] -6% | [6]; [8] 64%

CN(C)CC1CC/C(=C\c2ccc(O)cc2)C1=O (configuration not stated)
active: [1]; [8] 78% | [1]; at 50.0 µM 89.2% | [2]; [8] 98% | [2]; at 50.0 µM 93.7% | [3]; [8] 98% | [3]; at 50.0 µM 91.6% | [4]; at 50.0 µM 77.6% | [5]; [8] 97% | [5]; at 50.0 µM 91.9% | [6]; [8] 92% | [6]; at 50.0 µM 90.6%
inactive: [1]; [7] 11% | [2]; [7] -19% | [3]; [7] -4% | [4]; [7] 24% | [4]; [8] 53% | [5]; [7] -26% | [6]; [7] 19%

c1ccc2c(c1)[nH]c1cc3ccncc3cc12
inactive: [1]; [7] -45% | [2]; [7] -30% | [2]; [8] 29% | [2]; at 50.0 µM 46.9% | [3]; [7] -24% | [3]; [8] 52% | [3]; at 50.0 µM 45.6% | [4]; [7] -13% | [4]; [8] 42% | [4]; at 50.0 µM 34.7% | [5]; [7] -49% | [5]; [8] 51% | [5]; at 50.0 µM 34.5% | [6]; [7] -75% | [6]; [8] 56% | [6]; at 50.0 µM 61.7%
active: [1]; [8] 90% | [1]; at 50.0 µM 79.3%

O=C1/C(=C/c2ccccc2)CCCc2ccccc21
active: [3]; [8] 79% | [3]; at 50.0 µM 86% | [5]; [8] 75% | [5]; at 50.0 µM 74.8% | [6]; [8] 73% | [6]; at 50.0 µM 75%
inactive: [1]; [7] -2% | [1]; [8] 28% | [1]; at 50.0 µM 59.8% | [2]; [7] 7% | [2]; [8] 62% | [2]; at 50.0 µM 49.5% | [3]; [7] 14% | [4]; [7] -10% | [4]; [8] 14% | [4]; at 50.0 µM 19.7% | [5]; [7] 10% | [6]; [7] 10%

C=CCOc1ccc(N=NC(C#N)C#N)cc1
active: [1]; [8] 88% | [1]; at 50.0 µM 98.6% | [2]; [8] 87% | [2]; at 50.0 µM 98.3% | [3]; [8] 88% | [4]; [8] 90% | [5]; [8] 91% | [5]; at 50.0 µM 97.8% | [6]; [8] 93%
inactive: [1]; [7] 8% | [2]; [7] 5% | [3]; [7] 3% | [3]; at 50.0 µM 52.7% | [4]; [7] 0% | [4]; at 50.0 µM 58% | [5]; [7] -2% | [6]; [7] 4% | [6]; at 50.0 µM 54%
